This note sets out measurements from PubChem BioAssay AID624305 (National Center for Advancing Translational Sciences (NCATS), 2012).

Each structure is given as a SMILES string. Records with an inconclusive call do not appear. Entries that show only a call come without a potency. Calls of active or inactive are those of the source. Calls follow the shape of the dose curve; as a rule, active = well fitted activation curve with a large enough effect; inconclusive = small, poorly fitted or top-dose-only effect; inactive = no such curve, though single readings can be large or run the other way.
Potency is read from the fitted curve at half-maximal effect.

The nature of the assay: qHTS assay for re-activators of p53 using a Luc reporter: Hit Validation. Also: nearly all actives have a fitted effect of over 75% in size. The following applies: p53-responsive luciferase reporter cells, luminescence, H1299 line expressing heat-sensitive Ala138Val p53; series mostly up to 46.1 µM. Put shortly:
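Hit confirmation with a 1:5 dilution series, at 37 deg C for 24 hrs, in H1299 cells co-expressing temperature-sensitive p53-A138V and p53-responsive luciferase. Nocodazole served as control; luminescence read after 10 min with detection reagent.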
On the technique in general: qHTS replaces the single test concentration by a dilution series.
As for `COCCCN(C(C)=O)c1nc(-c2ccc(OC)cc2)cs1`, the Potency is 2.31 µM (active).
The result for `CCCSc1ccc2nc(-c3ccccc3)cn2c1` reads 0.206 µM (active).
With `O=C(N/N=C(\c1ccccc1)c1cccnc1)c1cccc(F)c1`, the Potency was 16.4 µM (active).
With `Cc1cc(C)nc(SCc2csc(-c3ccccc3)n2)n1`, the Potency was 13 µM (active).
With `CC(Sc1nc(N)cc(=O)[nH]1)C(=O)NNC(=O)c1cccc(Cl)c1` (stereo not drawn), the Potency entry was “inactive”.
On to `O=C(Nc1nc2c(s1)CCCC2)C1COc2ccccc2O1` (stereo not drawn), for which the Potency was 0.231 µM (active).
As for `O=C(CCCN1C(=O)/C(=C/c2ccco2)SC1=S)Nc1ccccc1`, the entry is “inactive”; as for `C(=C\c1nc(-c2ccccc2)no1)/c1ccccc1`, 2.31 µM (active); as for `Cc1c(C(=O)N2CCc3ccccc32)oc2c1C(=O)CC(C)(C)C2`, 4.11 µM (active).
The result for `O=C(Nc1ccc(Cl)cc1)Nc1nnc(SCc2ccccc2)s1` reads “inactive”; that for `C/C(=N\N=c1/scc(C)n1Cc1ccco1)c1cccc([N+](=O)[O-])c1`, “inactive”.
The result for `N/C(=N\OC(=O)c1ccccc1Cl)c1ccc(Cl)cc1` reads 9.2 µM (active); that for `C=C[C@@H]1c2cc(C)ccc2N(S(=O)(=O)c2ccc(C)cc2)[C@H](c2ccccc2C(F)(F)F)C1(C#N)C#N`, “inactive”.
In the case of `O=C(COC(=O)C12CC3CC(CC(O)(C3)C1)C2)Nc1ccc(Br)cc1F`, the Potency is 14.6 µM (active).
The result for `Cc1cc(C)nc(CC(N)=O)n1` reads “inactive”; that for `CCOC(=O)c1sc(NC(=S)NC(=O)c2ccco2)nc1C`, “inactive”; that for `C/C(=N\NC(=O)c1ccccc1)c1ccc(NC(=O)c2cccs2)cc1`, “inactive”.
`O=C(Nc1ccc2c(c1)OCO2)c1cc(Cl)ccn1`: the Potency was 4.61 µM (active).
As for `CCc1ccc2[nH]c(=O)c(CN(CCN3CCCC3)C(=O)NC3CCCCC3)cc2c1`, the entry is “inactive”; as for `O=C(CC1CCCCC1)NCc1ccc(Cl)cc1`, 11.6 µM (active); as for `Cc1ccc(C)n1-c1sc2c(c1C(=O)O)CCCC2`, “inactive”.
The result for `O=C(CSc1nnc(-c2ccc(O)cc2)o1)Nc1ccc2c(c1)OCCO2` reads 8.2 µM (active).
As for `O=C(CSc1nc2ccccc2c(=O)[nH]1)c1ccc(O)c(O)c1`, the entry is “inactive”.
In the case of `O=C(NCCC1=CCCCC1)c1ccc([N+](=O)[O-])cc1`, the Potency is 2.59 µM (active).
As for `OC(COc1ccc2cc(Br)ccc2c1)CN1CCCC1` (stereo not drawn), the entry is “inactive”.
As for `NNC(=O)c1cccc(O)c1`, the Potency entry is “inactive”.
As for `CCc1cc(C(=O)c2ccc(C)cc2)c(NC(=O)CCl)s1`, the entry is “inactive”; as for `CC12CCC(C(=O)N(CSC(=S)N/N=C\c3ccccc3O)C1=O)C2(C)C` (stereo not drawn), “inactive”.
Consider `COCCn1c(SCC(=O)Nc2ccc(N3CCOCC3)cc2)nc2ccccc21`, for which the Potency result is “inactive”.
On to `N#CC(c1ccccc1)C1CCN(Cc2ccccc2)CC1` (stereo not drawn), for which the Potency result is “inactive”.
With `Clc1ccc(Nc2nc(-c3cccs3)cs2)nc1`, the Potency is 4.11 µM (active).
As for `Cc1ccc(C(=O)Nc2ccn(C)n2)cc1`, the figure is 8.2 µM (active); as for `COc1cccc(NC(=O)CSC2=C(C#N)C(c3ccco3)C3=C(CCCC3=O)N2)c1` (stereo not drawn), “inactive”.
As for `O=C(NCCCNC1CCCCC1)c1ccc(/C=N/O)nc1`, the entry is “inactive”; as for `CN(Cc1ccccc1)c1ncnc2ccc(Br)cc12`, “inactive”.
Regarding `COc1ccc(N=C(N)SCc2ccccn2)cc1`, the Potency result was “inactive”.
Consider `Cc1cccc(NC(=O)Nc2ccc(C)cc2Br)c1`, for which the Potency is 16.4 µM (active).
As for `CCOc1ccc(-c2cnc3ccccc3n2)cc1`, the entry is “inactive”.
